Screen size: about 5,500 compounds; about 2,000 (36%) were called active. Another 18% or so got no clear call; they are omitted. Rule as the data show it: active = normalized growth mostly below about 0.91 (no sharp cut-off); inconclusive = no clear call, values can overlap the other calls; inactive = mostly above about 0.92. Some of the results follow.
Assay: chemical genetic growth profiling, strain panel (AID 1159580);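 also: tested at 20 µM; growth read once vehicle control cultures reached saturation at 30 °C; 1 = growth at the plate median or of vehicle wells; lower values mean less growth of the strain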
Details: S. cerevisiae deletion strains, growth OD

Measured: normalized growth

CC(=O)CC(=O)CCC(=O)O
inactive: locus YAL021C, strain ccr4, active compounds read low 0.991 | locus YAL026C, strain drs2, active compounds read low 1.05 | locus YAL030W, strain snc1, active compounds read low 1.02 | locus YBL061C, strain skt5, active compounds read low 1.03 | locus YBR009C, strain hhf1, active compounds read low 1.03 | locus YBR023C, strain chs3, active compounds read low 1.03 | locus YBR171W, strain sec66, active compounds read low 1.04 | locus YBR231C, strain swc5, active compounds read low 1.03 | locus YBR279W, strain paf1, active compounds read low 1.02 | locus YCL011C, strain gbp2, active compounds read low 1.02 | locus YCL016C, strain dcc1, active compounds read low 1.02 | locus YCL061C, strain MRC1, active compounds read low 1.02 | locus YCL069W, strain vba3, active compounds read low 1.02 | locus YCR088W, strain abp1, active compounds read low 1.02 | locus YDL005C, strain med2, active compounds read low 1.03 | locus YDL040C, strain nat1, active compounds read low 1.02 | locus YDR001C, strain nth1, active compounds read low 1.01 | locus YDR069C, strain doa4, active compounds read low 1.03 | locus YDR137W, strain rgp1, active compounds read low 1.01 | locus YDR159W, strain sac3, active compounds read low 1 | locus YDR195W, strain ref2 0.989 | locus YDR297W, strain sur2, active compounds read low 1.01 | locus YDR334W, strain swr1, active compounds read low 1.03 | locus YDR335W, strain msn5, active compounds read low 1.02 | locus YDR392W, strain spt3, active compounds read low 0.95 | locus YEL003W, strain gim4, active compounds read low 1.02 | locus YEL037C, strain rad23, active compounds read low 1.02 | locus YEL061C, strain CIN8 (second series), active compounds read low 1.02 | locus YER015W, strain faa2, active compounds read low 1.02 | locus YER016W, strain bim1, active compounds read low 1.04 | locus YER111C, strain swi4, active compounds read low 1.03 | locus YER155C, strain BEM2 (second series), active compounds read low 1.05 | locus YFR010W, strain ubp6, active compounds read low 1.03 | locus YGL167C, strain pmr1, active compounds read low 1.02 | locus YGL173C, strain kem1, active compounds read low 1.03 | locus YGL227W, strain vid30, active compounds read low 1.01 | locus YGL240W, strain doc1, active compounds read low 1.04 | locus YGL253W, strain hxk2, active compounds read low 1.05 | locus YHR013C, strain ard1, active compounds read low 1.04 | locus YHR027C, strain rpn1, active compounds read low 1.03 | locus YHR030C, strain SLT2, active compounds read low 0.982 | locus YHR079C, strain IRE1, active compounds read low 0.996 | locus YHR142W, strain chs7, active compounds read low 1.02 | locus YJL092W, strain hpr5, active compounds read low 1.02 | locus YJL095W, strain BCK1 (second series), active compounds read low 1.02 | locus YJL095W, strain BCK1, active compounds read low 0.983 | locus YJL115W, strain asf1, active compounds read low 1.03 | locus YJL129C, strain trk1, active compounds read low 1.01 | locus YJL154C, strain vps35, active compounds read low 1.01 | locus YJL164C, strain tpk1, active compounds read low 1.01 | locus YJL166W, strain qcr8, active compounds read low 1.02 | locus YJL187C, strain SWE1, active compounds read low 1.02 | locus YJR066W, strain TOR1, active compounds read low 0.962 | locus YKL160W, strain elf1, active compounds read low 1 | locus YKR026C, strain gcn3, active compounds read low 1.03 | locus YKR091W, strain srl3, active compounds read low 1.02 | locus YLL001W, strain dnm1, active compounds read low 1.01 | locus YLL026W, active compounds read low 1.02 | locus YLL041C, strain sdh2, active compounds read low 1.02 | locus YLR027C, strain aat2, active compounds read low 1.03 | locus YLR113W, strain HOG1, active compounds read low 1.04 | locus YLR221C, strain rsa3, active compounds read low 1.01 | locus YLR258W, strain gsy2, active compounds read low 1.04 | locus YLR262C, strain YPT6 (second series), active compounds read low 1.02 | locus YLR320W, strain mms22, active compounds read low 1.03 | locus YLR342W, strain FKS1, active compounds read low 1.03 | locus YLR357W, strain rsc2, active compounds read low 0.968 | locus YLR370C, strain arc18, active compounds read low 1.03 | locus YLR384C, strain iki3, active compounds read low 1.03 | locus YML120C, strain ndi1, active compounds read low 1 | locus YMR058W, strain fet3, active compounds read low 1.02 | locus YMR125W, strain sto1, active compounds read low 1.02 | locus YMR129W, active compounds read low 1.02 | locus YMR205C, strain PFK2, active compounds read low 1.02 | locus YMR231W, strain pep5, active compounds read low 1.02 | locus YNL071W, strain lat1, active compounds read low 1.03 | locus YNL183C, strain NPR1, active compounds read low 0.91 | locus YNL209W, strain ssb2, active compounds read low 1.02 | locus YNL248C, strain rpa49, active compounds read low 0.989 | locus YNL322C, strain KRE1 (second series), active compounds read low 1.02 | locus YNR049C, strain mso1, active compounds read low 1.02 | locus YOR001W, strain rrp6, active compounds read low 1.01 | locus YOR070C, strain gyp1, active compounds read low 1.02 | locus YOR080W, strain dia2, active compounds read low 1.01 | locus YOR083W, strain WHI5, active compounds read low 1 | locus YOR106W, strain vam3, active compounds read low 1.03 | locus YOR231W, strain MKK1, active compounds read low 0.992 | locus YOR265W, strain rbl2, active compounds read low 1.02 | locus YOR270C, strain vph1, active compounds read low 1.11 | locus YOR290C, strain snf2, active compounds read low 1.01 | locus YPL051W, strain arl3, active compounds read low 1.01 | locus YPL078C, strain atp4, active compounds read low 1.01 | locus YPL106C, strain sse1, active compounds read low 1.02 | locus YPL240C, strain hsp82, active compounds read low 1.03 | locus YPL256C, strain CLN2, active compounds read low 0.99

— PubChem BioAssay AID1159580 (chemical genetic matrix, 2015)
